Results taken from PubChem BioAssay (NCATS).
Inconclusive results are not listed. Entries that show only a call come without a potency. Activity calls are given as the source filed them. The call rests on the fitted dose curve; in most records, active means well fitted inhibition curve with a large enough effect; inconclusive means small, poorly fitted or top-dose-only effect, or effect the other way; inactive means flat fitted curve, though single readings scatter.

Molecular target: ATP-dependent 6-phosphofructokinase (Trypanosoma brucei brucei) (UniProt O15648)
Assay: qHTS Assay to Find Inhibitors of T. brucei phosphofructokinase: hit validation (AID 492961);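 further: luminescence reports ADP formed as PFK phosphorylates fructose-6-phosphate with ATP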
Details: T. brucei PFK, ADP-Glo luminescence; series mostly up to 51.4 µM
Text: NIH Molecular Libraries Probe Production Network [MLPCN] NIH Chemical Genomics Center [NCGC] Grant: 1 R03 MH092153-01 PI Name: Malcolm Walkinshaw, University of Edinburgh NCGC Assay Overview: Various species of the protozoan family Trypanosomatidae are responsible for a range of serious human diseases in tropical and subtropical areas of the world. […] Many of the disorders caused by trypanosomatids are fatal if left untreated, but most currently used drugs are inefficient and toxic. […] Oxidative metabolism involving the mitochondrial tricarboxylic acid cycle and oxidative phosphorylation are repressed in these parasites, and recent RNA interference (RNAi) experiments have shown that even partial depletion of certain individual glycolytic enzymes can lead to the death of cultured parasites. One such glycolytic enzyme, phosphofructokinase (PFK), catalyzes the formation of fructose-1,6-bisphosphate (F1,6BP) and ADP from fructose-6-phosphate (F6P) and ATP, and in many metabolic circumstances makes an important contribution to the control of flux through the glycolytic pathway. As a specific glycolytic target, PFK is particularly attractive as it catalyzes the first irreversible step in glycolysis, and structural and kinetic studies have shown very substantial and essential differences from corresponding host enzymes, allowing for the discovery of parasite-selective inhibitors. The goal of this screen is to find small-molecule inhibitors of T. brucei PFK using a biochemical assay that measures PFK activity as a function of ADP production. A luminescence-based assay for T. brucei PFK activity has been developed which uses luciferase to detect production of ADP. Traditional luciferase-based nucleotide detection reagents rely on ATP production as a direct substrate for the luciferase reaction; however, PFK catalyzes the transfer of a phosphate from ATP to F6P, resulting in the net depletion of ATP. To directly measure the ADP product of the PFK reaction, we used the ADP-Glo detection kit (Promega), which utilizes two separate reactions to 1) deplete all remaining uncatalyzed ATP and 2) convert all remaining ADP to ATP, which is then detected through a traditional luciferase-coupled reaction. Compounds were screened as a concentration-titration series that ranged from 57 uM to 0.7 nM.
NCGC Assay Protocol Summary: Substrate buffer was dispensed into white, solid 1536-well plates at 3uL/well in 0.1M triethanolamine (TEA) buffer, pH 8.0, containing final concentrations of 5 mM MgCl2, 0.01% Tween20, 0.5 mM fructose-6-phosphate (F6P) and 0.1mM ATP. Then, 23 nL of compounds or DMSO were delivered to each well using a pin tool. One uL T. brucei PFK (0.1M TEA, 0.01% Tween20, 0.1% bovine serum albumin (BSA) and 1.25nM PFK, final concentrations) was then dispensed, and plates were incubated at room temperature for 45 min. The luminescent detection reagent, ADP-Glo (Promega), was then added in two steps: the first reagent, ADP-Glo (which converts remaining uncatalyzed ATP), was added at 2.5uL/well and incubated for ten minutes at room temperature, and the second component, Kinase Detection reagent (which converts ADP to ATP as a substrate for luciferase-based luminescence), was added immediately after at 5uL/well, followed by one final ten minute room temperature incubation. The plates were measured on a ViewLux plate reader for luminescent signal using a clear filter with a one second exposure. The %Activity was determined from the corrected luminescence values. As no specific T. brucei PFK inhibitors have been identified in the literature, 1x (1.25nM) and 0x PFK enzyme controls (untreated) were included to normalize %Activity of identified inhibitors; 0x enzyme values corresponded to 100%Activity (full inhibition), while 1x PFK enzyme values were used to normalize 0%Activity (no inhibition). Concentration-response curves were fitted to the signals arising from the resulting luminescence. […]

Chain of ATP-dependent 6-phosphofructokinase (Trypanosoma brucei brucei) (O15648 whole entry, looked up): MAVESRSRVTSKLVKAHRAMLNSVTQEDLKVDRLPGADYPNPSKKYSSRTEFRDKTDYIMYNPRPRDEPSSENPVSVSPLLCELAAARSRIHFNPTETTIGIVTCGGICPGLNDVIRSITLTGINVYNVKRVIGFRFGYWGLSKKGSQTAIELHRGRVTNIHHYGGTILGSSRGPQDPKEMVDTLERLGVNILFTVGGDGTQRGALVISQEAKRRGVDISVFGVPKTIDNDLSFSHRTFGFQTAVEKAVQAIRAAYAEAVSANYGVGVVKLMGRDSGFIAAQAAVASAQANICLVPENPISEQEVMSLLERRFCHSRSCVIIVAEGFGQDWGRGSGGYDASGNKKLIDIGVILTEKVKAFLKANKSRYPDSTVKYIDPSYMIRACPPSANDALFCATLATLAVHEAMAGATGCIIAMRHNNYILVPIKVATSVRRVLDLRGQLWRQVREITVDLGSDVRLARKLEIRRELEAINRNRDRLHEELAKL

SMILES	Potency
COP(=O)(OC)OC(c1ccc(Cl)cc1)P(=O)(OC)OC (stereo not given)	inactive
CC(=O)NC(=O)c1ccccc1O	inactive
COc1cc(O)c(C(=O)c2ccccc2)cc1S(=O)(=O)O	inactive
C=C[C@@]1(C)CC(=O)[C@]2(O)[C@@]3(C)[C@@H](O)CCC(C)(C)[C@@H]3[C@H](O)[C@H](OC(C)=O)[C@@]2(C)O1	inactive
OC1C(O)C(O)C(O)C(O)C1O (stereo not given)	inactive
CCC(CC)(CC(=O)Nc1cccc(/C=C/c2nc(C3CCC3)cs2)c1)C(=O)O	inactive
CC1CCc2c(N3CCC(O)CC3)c(F)cc3c(=O)c(C(=O)O)cn1c23 (stereo not given)	inactive
CCCCN=C(N)N=C(N)N	inactive
NCCNC(=O)c1ccc(Cl)cn1	inactive
CCc1oc2ccccc2c1C(=O)c1cc(I)c(O)c(I)c1	inactive
CCN(CC)CCOc1ccc2c(c1)C(=O)c1cc(OCCN(CC)CC)ccc1-2	inactive
COc1ccc2c(c1)c1c3n2CCN(C)C3=NCC1	inactive
N/C(=N\N=C\c1ccc(Cl)cc1)N/N=C/c1ccc(Cl)cc1	inactive
COc1cc([C@H]2Oc3cc([C@H]4Oc5cc(O)cc(O)c5C(=O)[C@@H]4O)ccc3O[C@@H]2CO)ccc1O	inactive
O=C(O)P(=O)(O)O	inactive
COc1cc(C)nc(-n2nc(C)cc2OC)n1	inactive
CCOc1cc(OCC)c(C(=O)CCC(=O)O)cc1OCC	inactive
c1ccc(-c2nc[nH]c2-c2ccccc2)cc1	inactive
O=S(c1cc(Cl)cc(Cl)c1O)c1cc(Cl)cc(Cl)c1O	inactive
CCN(CC)CCNC(=O)COc1ccc(OC)cc1	inactive

SMILES	Potency
NC1CCN(c2nc3c(cc2F)c(=O)c(C(=O)O)cn3-c2ccc(F)cc2F)C1 (stereo not given)	inactive
CNCCCCOc1ccccc1Cc1ccccc1	inactive
CC(=O)NCCCCCC(=O)O	inactive
Cc1ncc(CO)c(C=O)c1O	inactive
CCCCCCCCCCCCOCCOCCOCCOCCOCCOCCOCCOCCOCCO	inactive
COc1cc(NS(=O)(=O)c2ccc(N)cc2)ncn1	inactive
NC(N)=NCc1cccc(I)c1	inactive
Cc1ccc2c(Br)cc(Br)c(O)c2n1	inactive
C#C[C@]1(O)CC[C@H]2[C@@H]3CCC4=Cc5oncc5C[C@]4(C)[C@H]3CC[C@@]21C	inactive
N#CCC(=O)NN	inactive
CCCCCCCCCCCCSCCOCCO	inactive
O=C(O)Cc1csc(-c2ccc(Cl)cc2)n1	inactive
O=C(Nc1ncc([N+](=O)[O-])s1)c1cccs1	inactive
CC(=O)OC[C@H]1O[C@@H](n2ncc(=O)[nH]c2=O)[C@H](OC(C)=O)[C@@H]1OC(C)=O	inactive
CC(C)(C)NC[C@H](O)COc1cccc2c1CCCC2=O	inactive
CCCCCCCCCCCCCC(=O)OC(C)C	inactive
Cc1ccc(-c2ncc(Cl)cc2-c2ccc(S(C)(=O)=O)cc2)cn1	inactive
CCCCC(CC)COC(=O)c1ccc(N(C)C)cc1 (stereo not given)	inactive
CCc1ccc(C(=O)C(C)CN2CCCCC2)cc1 (stereo not given)	inactive
CC(=O)O[C@H]1C[C@@H]2CC[C@@H]3[C@H](CC[C@@]4(C)[C@H]3C[C@H]([N+]3(C)CCCCC3)[C@@H]4OC(C)=O)[C@@]2(C)C[C@@H]1N1CCCCC1	inactive
